According to the supplement of paper PMC10849652:
The full data set covers some 7,900 targets. This sample favours those with a hit. About 0.6% of all pairs of compound and target were hits.

compound: c1cn2cc(-c3ccc4cn[nH]c4c3)nc(Nc3ccc(N4CCOCC4)cc3)c2n1 [entospletinib]; test: log2 fold change, soluble protein after heating vs DMSO (PISA); higher = thermal stabilisation; K562 cells, 10 uM, 30 min; active = over 0.2 and 3.5 SD of the protein, either way, in both replicates (recomputed)
Summary of the method: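 K562 cells at 2×10^6 cells/mL were treated for 30 min with 10 μM compound, and aliquots were heated for 3 min over 48°C-58°C before pooling. Extraction used PBS with 0.5% NP-40 at 4°C, and soluble protein was the supernatant after 21,000xg for 90 min, measured by TMTpro 16plex LC-MS/MS with channel sums equalised. Thermal stability values, relative to control samples and from duplicates, are log2 fold changes.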

Sequence of UniProt Q9Y5L0 (Q9Y5L0 whole entry, looked up): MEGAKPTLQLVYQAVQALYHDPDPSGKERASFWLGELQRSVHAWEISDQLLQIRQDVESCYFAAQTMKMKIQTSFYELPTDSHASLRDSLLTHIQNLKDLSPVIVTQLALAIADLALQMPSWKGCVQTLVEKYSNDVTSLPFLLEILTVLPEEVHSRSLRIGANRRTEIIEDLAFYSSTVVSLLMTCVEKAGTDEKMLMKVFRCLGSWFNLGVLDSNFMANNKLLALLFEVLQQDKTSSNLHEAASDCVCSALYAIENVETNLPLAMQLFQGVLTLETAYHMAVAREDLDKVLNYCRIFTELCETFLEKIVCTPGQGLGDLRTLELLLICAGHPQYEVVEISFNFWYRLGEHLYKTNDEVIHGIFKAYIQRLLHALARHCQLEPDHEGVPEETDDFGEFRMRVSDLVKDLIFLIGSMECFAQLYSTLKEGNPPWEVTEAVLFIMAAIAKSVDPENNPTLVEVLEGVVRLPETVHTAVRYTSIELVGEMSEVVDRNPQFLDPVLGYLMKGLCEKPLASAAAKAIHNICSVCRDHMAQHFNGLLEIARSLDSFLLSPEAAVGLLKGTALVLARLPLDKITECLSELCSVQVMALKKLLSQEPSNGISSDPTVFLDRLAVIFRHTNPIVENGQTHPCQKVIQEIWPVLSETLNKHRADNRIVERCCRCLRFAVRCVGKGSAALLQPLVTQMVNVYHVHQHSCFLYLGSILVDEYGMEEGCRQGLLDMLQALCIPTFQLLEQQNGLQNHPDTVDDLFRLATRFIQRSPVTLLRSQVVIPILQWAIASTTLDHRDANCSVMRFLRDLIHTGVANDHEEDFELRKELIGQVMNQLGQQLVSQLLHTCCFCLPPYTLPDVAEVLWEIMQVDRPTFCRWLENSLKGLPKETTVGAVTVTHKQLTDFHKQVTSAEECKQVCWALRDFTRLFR
Sequence of UniProt Q9HAV4 (Q9HAV4 whole entry, looked up): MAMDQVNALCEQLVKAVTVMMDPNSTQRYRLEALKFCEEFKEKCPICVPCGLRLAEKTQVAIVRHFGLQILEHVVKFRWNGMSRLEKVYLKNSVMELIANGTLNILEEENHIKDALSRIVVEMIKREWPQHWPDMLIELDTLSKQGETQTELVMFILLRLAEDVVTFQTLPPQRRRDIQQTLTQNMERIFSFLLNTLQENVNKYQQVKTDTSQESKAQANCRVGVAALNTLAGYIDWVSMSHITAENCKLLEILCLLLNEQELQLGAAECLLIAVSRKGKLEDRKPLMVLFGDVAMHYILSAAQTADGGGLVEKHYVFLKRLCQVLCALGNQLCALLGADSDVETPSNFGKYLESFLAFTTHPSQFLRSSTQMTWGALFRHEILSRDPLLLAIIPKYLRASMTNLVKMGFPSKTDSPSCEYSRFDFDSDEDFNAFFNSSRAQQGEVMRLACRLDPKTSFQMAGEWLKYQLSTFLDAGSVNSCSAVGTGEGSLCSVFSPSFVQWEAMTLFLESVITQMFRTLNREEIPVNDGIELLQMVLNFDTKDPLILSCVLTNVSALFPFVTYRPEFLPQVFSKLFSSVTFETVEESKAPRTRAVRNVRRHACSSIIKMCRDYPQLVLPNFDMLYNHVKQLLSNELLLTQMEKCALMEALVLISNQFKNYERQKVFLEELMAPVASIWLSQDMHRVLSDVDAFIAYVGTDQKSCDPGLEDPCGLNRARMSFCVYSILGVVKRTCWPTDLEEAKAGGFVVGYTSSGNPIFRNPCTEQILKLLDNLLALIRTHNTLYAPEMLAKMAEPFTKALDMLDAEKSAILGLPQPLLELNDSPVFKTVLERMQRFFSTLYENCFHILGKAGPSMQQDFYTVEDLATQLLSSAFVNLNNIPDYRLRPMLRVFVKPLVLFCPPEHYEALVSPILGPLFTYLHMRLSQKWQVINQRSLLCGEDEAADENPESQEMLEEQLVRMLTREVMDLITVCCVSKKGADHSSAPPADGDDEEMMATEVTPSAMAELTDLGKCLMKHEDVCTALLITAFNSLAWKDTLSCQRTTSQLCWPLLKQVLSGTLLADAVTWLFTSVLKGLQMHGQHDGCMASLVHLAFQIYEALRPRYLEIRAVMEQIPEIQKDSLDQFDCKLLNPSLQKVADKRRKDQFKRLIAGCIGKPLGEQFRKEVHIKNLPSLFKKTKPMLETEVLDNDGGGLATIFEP
Sequence of UniProt Q86UV5 (Q86UV5 whole entry, looked up): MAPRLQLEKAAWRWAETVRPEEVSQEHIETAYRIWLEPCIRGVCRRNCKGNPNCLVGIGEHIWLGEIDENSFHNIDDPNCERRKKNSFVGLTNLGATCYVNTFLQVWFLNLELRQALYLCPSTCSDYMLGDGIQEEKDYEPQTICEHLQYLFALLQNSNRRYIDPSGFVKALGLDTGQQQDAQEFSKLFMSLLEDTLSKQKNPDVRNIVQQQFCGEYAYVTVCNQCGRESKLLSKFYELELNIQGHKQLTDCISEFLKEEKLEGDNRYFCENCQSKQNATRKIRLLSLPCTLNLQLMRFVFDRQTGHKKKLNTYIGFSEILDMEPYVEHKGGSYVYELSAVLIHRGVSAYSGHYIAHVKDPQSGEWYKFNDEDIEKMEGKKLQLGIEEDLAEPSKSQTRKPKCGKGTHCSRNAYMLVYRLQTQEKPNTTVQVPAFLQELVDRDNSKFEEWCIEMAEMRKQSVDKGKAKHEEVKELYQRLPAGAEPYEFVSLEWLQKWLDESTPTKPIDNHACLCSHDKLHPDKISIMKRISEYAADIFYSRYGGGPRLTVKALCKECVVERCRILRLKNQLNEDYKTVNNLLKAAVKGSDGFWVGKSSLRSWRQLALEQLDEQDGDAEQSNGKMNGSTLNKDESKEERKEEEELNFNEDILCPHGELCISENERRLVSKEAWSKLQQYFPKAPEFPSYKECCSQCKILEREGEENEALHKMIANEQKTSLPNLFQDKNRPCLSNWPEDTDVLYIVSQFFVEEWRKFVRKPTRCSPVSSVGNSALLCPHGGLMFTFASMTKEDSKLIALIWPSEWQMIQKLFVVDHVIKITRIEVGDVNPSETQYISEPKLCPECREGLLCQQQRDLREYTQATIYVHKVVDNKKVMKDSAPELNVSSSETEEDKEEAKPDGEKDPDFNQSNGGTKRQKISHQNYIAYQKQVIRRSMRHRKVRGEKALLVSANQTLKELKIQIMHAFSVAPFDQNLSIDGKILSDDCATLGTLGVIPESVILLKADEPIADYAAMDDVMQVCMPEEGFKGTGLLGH
Sequence of UniProt Q86SZ2 (Q86SZ2 whole entry, looked up): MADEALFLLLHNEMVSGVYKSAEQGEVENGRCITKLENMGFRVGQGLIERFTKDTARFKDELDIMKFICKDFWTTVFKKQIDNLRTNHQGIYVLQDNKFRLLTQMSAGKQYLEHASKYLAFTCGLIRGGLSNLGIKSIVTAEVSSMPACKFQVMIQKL
Sequence of UniProt Q9HAD4 (Q9HAD4 whole entry, looked up): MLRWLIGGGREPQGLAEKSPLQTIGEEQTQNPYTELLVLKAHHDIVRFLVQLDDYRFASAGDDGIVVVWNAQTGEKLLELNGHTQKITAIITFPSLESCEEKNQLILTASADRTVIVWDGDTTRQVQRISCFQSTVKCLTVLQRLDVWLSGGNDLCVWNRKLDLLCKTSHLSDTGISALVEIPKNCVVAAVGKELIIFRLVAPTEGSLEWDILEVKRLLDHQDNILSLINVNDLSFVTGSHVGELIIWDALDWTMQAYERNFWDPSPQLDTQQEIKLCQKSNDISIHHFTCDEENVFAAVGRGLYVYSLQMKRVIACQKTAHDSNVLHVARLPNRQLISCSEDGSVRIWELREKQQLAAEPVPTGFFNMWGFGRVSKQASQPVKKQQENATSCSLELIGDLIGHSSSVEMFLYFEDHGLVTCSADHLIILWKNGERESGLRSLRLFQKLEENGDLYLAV
Sequence of UniProt Q502W6 (Q502W6 whole entry, looked up): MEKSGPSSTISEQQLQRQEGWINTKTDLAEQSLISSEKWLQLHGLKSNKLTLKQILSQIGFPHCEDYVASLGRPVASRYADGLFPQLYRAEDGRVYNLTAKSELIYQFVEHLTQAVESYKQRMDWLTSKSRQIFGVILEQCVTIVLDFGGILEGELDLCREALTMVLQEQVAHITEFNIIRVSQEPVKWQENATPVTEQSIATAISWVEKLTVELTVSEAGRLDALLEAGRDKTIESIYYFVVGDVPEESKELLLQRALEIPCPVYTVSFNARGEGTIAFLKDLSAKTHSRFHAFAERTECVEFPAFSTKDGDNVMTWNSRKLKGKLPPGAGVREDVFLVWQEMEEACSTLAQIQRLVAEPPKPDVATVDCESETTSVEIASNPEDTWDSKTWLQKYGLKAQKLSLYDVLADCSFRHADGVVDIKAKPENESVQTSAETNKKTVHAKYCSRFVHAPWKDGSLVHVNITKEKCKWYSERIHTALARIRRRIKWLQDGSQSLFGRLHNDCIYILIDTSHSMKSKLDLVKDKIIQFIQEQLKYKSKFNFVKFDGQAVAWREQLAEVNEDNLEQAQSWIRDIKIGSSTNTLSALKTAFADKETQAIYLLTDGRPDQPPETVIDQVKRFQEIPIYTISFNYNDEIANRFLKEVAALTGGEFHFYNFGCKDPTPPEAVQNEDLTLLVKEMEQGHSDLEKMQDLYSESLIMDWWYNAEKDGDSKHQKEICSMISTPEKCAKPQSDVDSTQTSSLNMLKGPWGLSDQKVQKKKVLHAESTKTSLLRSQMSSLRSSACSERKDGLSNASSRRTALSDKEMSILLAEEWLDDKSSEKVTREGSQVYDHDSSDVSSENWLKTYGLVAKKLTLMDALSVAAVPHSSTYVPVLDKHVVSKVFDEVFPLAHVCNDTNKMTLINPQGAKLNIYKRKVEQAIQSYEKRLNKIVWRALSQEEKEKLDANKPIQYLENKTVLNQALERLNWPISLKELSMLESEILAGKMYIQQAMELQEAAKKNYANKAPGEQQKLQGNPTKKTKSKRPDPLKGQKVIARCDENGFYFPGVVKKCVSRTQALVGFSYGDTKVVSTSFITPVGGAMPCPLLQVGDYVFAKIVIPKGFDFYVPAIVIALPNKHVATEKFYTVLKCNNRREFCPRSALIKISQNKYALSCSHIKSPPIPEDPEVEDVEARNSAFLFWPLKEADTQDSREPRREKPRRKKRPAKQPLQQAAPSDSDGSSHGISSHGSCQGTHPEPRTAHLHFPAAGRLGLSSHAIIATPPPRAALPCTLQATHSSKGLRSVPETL

log2 fold change, inactive:
VPS11 (UniProt Q9H270) 0.04, WDR4 (UniProt P57081) -0.027, USP3 (UniProt Q9Y6I4) -0.003, TNFRSF10A (UniProt O00220) 0.011, USP48 isoform 8 (UniProt Q86UV5) 0.067, TOM1 isoform 2 (UniProt O60784) 0.009, VWA3B isoform 6 (UniProt Q502W6) -0.237, TRAPPC6B (UniProt Q86SZ2) -0.003, WDR41 (UniProt Q9HAD4) -0.019, TMEM268 isoform 3 (UniProt Q5VZI3) -0.054, TNPO3 (UniProt Q9Y5L0) -0.048, UHRF1BP1L (UniProt A0JNW5) 0.012, TTI1 (UniProt O43156) 0.1, VPS33A (UniProt Q96AX1) 0.099, USP34 (UniProt Q70CQ2) -0.002, XPO5 (UniProt Q9HAV4) 0.001, TNFRSF8 (UniProt P28908) 0.002, TMEM8A (UniProt Q9HCN3) -0.002
